# Source: PubChem (National Center for Advancing Translational Sciences (NCATS))
# The list is not random: actives were taken first. Their share in the collection is about 19%.
# uPA surface inh = qHTS for Inhibitors of Cell Surface uPA Generation; cell surface uPA generation assay, qHTS; Potency, µM (series often up to 38.3 µM), without a hit: top-dose activity change, negative = inhibition, usual class: inhibitors; 330,000 tested, 0.31% active; AID 540303, 2011; active = well fitted inhibition curve with a large enough effect; inconclusive = small, poorly fitted or top-dose-only effect; inactive = no such curve, though single readings can be large or run the other way; tested in mouse RAW 264.7 cells; also: potency is read from the fitted curve at half-maximal effect; nearly all actives have a fitted effect of over 55% in size
# DT40 TDP1 CPT = qHTS for Inhibitors of human tyrosyl-DNA phosphodiesterase 1 (TDP1): qHTS in cells in presence of CPT. AID 686979, 2013. Potency, µM (doses to about 46.2 µM), for inactives: at the top dose activity change, negative = growth inhibition, actives largely listed as inhibitors. 420,000 tested, 12% active. chicken DT40 Tdp1-/-;hTDP1 cells + 20 nM CPT, ATP luminescence, 48 h; also: potency is read from the fitted curve at half-maximal effect; nearly all actives have a fitted effect of over 55% in size
#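 Chicken DT40 Tdp1-/- cells complemented with human TDP1, 400 cells/well, exposed to compounds plus 20 nM camptothecin for at least 48 h at 37 C; viability read as ATP content by CellTiter-Glo luminescence.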
# TDP1 cell noCPT = qHTS for Inhibitors of human tyrosyl-DNA phosphodiesterase 1 (TDP1): qHTS in cells in absence of CPT. DT40 Tdp1-/- hTDP1 cells, no CPT, ATP luminescence, 48 h. Potency, µM (doses to about 46.2 µM), inactives show top-dose activity change, negative = growth inhibition, most hits filed as inhibitors. 420,000 tested, 15% active; also: potency is read from the fitted curve at half-maximal effect; nearly all actives have a fitted effect of over 55% in size
#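 Chicken DT40 Tdp1-/- cells stably complemented with human TDP1 were seeded at 400 cells/well with DMSO in place of 20 nM camptothecin. After compound pinning, cells grew at least 48 hr at 37 °C; viability read by CellTiter-Glo luminescence.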
# HT1080-NT tox = qHTS for induction of synthetic lethality in tumor cells producing 2HG: qHTS for the HT-1080-NT fibrosarcoma cell line. HT-1080-NT fibrosarcoma viability, CellTiter-Glo ATP luminescence, 48 h. Potency, µM (top dose mostly 46.1 µM), inactives show top-dose activity, negative = less viability, usual class: cytotoxic. 360,000 tested, 1.6% active;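 also: NT is the 2HG producing partner of a matched IDH1 knockdown line; potency is read from the fitted curve at half-maximal effect; 0% = DMSO-treated cells and -100% = media-only wells without cells; nearly all actives have a fitted effect of over 55% in size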
#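 HT-1080-NT; 750 cells/well; 5% FBS RPMI; 48 h compound, 37 degrees C; CellTiter-Glo luminescence; curve fitting and curve-class assignment.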
# IL-1B inflam inh = qHTS for Inhibitors of Inflammasome Signaling: IL-1-beta AlphaLISA Primary Screen | THP-1 LPS/ATP IL-1B secretion, AlphaLISA, 16 h; stronger effect = lower value | activity change, % at 57.5 µM | 360,000 tested, 4.7% active; in the data active = activity change below about -50%; inconclusive = mostly about -30% to -49%
#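 THP-1 cells pretreated 1 hr with compounds (up to 57.5 uM final), then stimulated with LPS (250 ng/mL final) plus ATP (1.25 mM final); secreted IL-1B measured by AlphaLISA after 16 hr, decreased signal indicating inhibition.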
# HT1080 IDH1KD tx = qHTS for induction of synthetic lethality in tumor cells producing 2HG: qHTS for the HT-1080-IDH1KD cell line; HT-1080 IDH1 knockdown viability, ATP luminescence, 48 h; Potency, µM (titrated, usually from 46.1 µM), for the others: at the top dose activity, negative = toxicity, actives largely listed as cytotoxic; 360,000 tested, 2% active; AID 686971, 2013;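 also: potency is read from the fitted curve at half-maximal effect; 0% = DMSO wells and -100% = cell-free medium wells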
#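 Cytotoxicity counter-line: IDH1KD HT-1080, 48 h, CellTiter-Glo. Curves classed by r2, magnitude and activity.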
# Numbers without * were called inactive; ? = inconclusive; / = no result given; [ ] = dose if it differs, or a comment. Unless noted, calls follow the shape of the dose curve; as a rule, active = well fitted curve in the direction sought with a large enough effect; inconclusive = small, poorly fitted or top-dose-only effect, or another doubt; inactive = no such curve, though single readings can be large; an effect the other way counts as inactive or inconclusive. Unless noted, % is scaled to controls: 0 for no effect and ±100 for the full control effect.
SMILES,uPA surface inh,DT40 TDP1 CPT,TDP1 cell noCPT,HT1080-NT tox,IL-1B inflam inh,HT1080 IDH1KD tx
CCOc1ccccc1-c1cc(C(=O)N/N=C/c2ccc(O)c(OC)c2)c2ccccc2n1,-8.6%,1.46µM*,0.581µM*,?,-5.7,?
Cc1nn(C)cc1CN1CCCC(C(=O)c2ccc(-c3ccccc3)cc2)C1 (stereo not drawn),-4.7%,?,20.6µM*,?,-90.6*,?
CN(C)CCOc1ccccc1-c1ccccc1,1.3%,6.7%,-18.2%,-1.7%,-4.3,-8.9%
CCOC(=O)C1(C)NC(c2ccc(OC)c(OC)c2)C2C(=O)N(CC)C(=O)C21 (stereo not drawn),-0.3%,-11.9%,-11.9%,17.2%,17.6,21.0%
COc1ccc(OCC(O)Cn2c(N3CCCCC3)nc3c2c(=O)n(C)c(=O)n3C)cc1 (stereo not drawn),0.9%,?,16.4µM*,-7.8%,35.1,-2.2%
Cc1cccc2sc(NC(=O)c3ccc(NS(=O)(=O)c4cccs4)cc3)nc12,6.1%,?,-29.3%,-27.4%,?,-27.8%
O=[N+]([O-])c1ccccc1/C=C\C=N\N1CCN(c2ccccc2)CC1,?,?,-20.5%,8.6%,-53.3*,-2.8%
CSc1nnc2c3cc(C)ccc3n(Cc3ccccc3)c2n1,-2.0%,?,11.6µM*,-5.6%,24.7,-11.8%
CN(C)/C=N/c1nc2nccc(-c3ccc(F)cc3)n2n1,1.6%,10.7%,0.9%,23.5%,8.0,20.6%
COc1cccc(C=Nc2cc(C(C)C)c(O)cc2C)c1O,3.5%,4.11µM*,3.26µM*,-3.1%,?,-18.2%
COC(=O)C1=C(CS(=O)(=O)c2ccc(C)cc2C)NC(=O)NC1c1ccc(C)cc1 (stereo not drawn),/,-1.0%,-3.2%,/,/,/
Cc1cc(C(=O)N/N=C/c2c(C)[nH]n(-c3ccccc3)c2=O)n[nH]1,-9.4%,20.6µM*,?,-25.7%,-0.2,-23.3%
CCn1c2ccc(OC)cc2c2nc3ccccc3nc21,-3.7%,?,11.6µM*,-22.9%,-10.1,?
Cc1ccc(S(=O)(=O)CCC(=O)Nc2nc(C(C)(C)C)cs2)cc1,4.5%,?,?,-20.0%,29.3,?
COc1ccc2ccccc2c1CNC(C)c1ccccc1 (stereo not drawn),-27.9%,7.31µM*,10.3µM*,-26.7%,-55.2*,?
COc1ccc(CNC(=O)CSc2ccsc2[N+](=O)[O-])cc1,-5.1%,?,-8.4%,-3.4%,-59.5*,0.3%
COc1cc(OC)c2c(-c3ccccc3)cc(=O)oc2c1C(CCN1CCCC(C)C1)c1ccc2c(c1)OCO2 (stereo not drawn),?,?,23.1µM*,?,-11.7,-26.2%
CC1(C)S[C@@H]2[C@H](NC(=O)[C@H](N)c3ccccc3)C(=O)N2[C@H]1C(=O)OC1OC(=O)c2ccccc21 (stereo partly drawn),-5.2%,11.6µM*,8.2µM*,3.0%,-56.4*,-4.1%
Cc1ccc(C)c(NC(=O)NCc2ccccn2)c1,0.2%,-1.0%,9.0%,14.5%,-13.0,12.9%
O=C(CCn1c(=S)oc2ccccc21)Nc1cccc(O)c1,4.5%,7.3%,3.0%,14.5%,0.0,11.0%
COc1ccc(C(=O)C[n+]2cccc3cc(Cl)ccc32)cc1,/,?,15.8µM*,/,/,/
CCOc1ccc(NC(=O)CN(C)C(=O)C2CC(=O)N(CCc3ccccc3)C2)cc1OCC (stereo not drawn),6.9%,10.2%,9.8%,5.2%,-6.1,-8.4%
Cc1cccc(C)c1-n1nnnc1C1c2ccccc2C(=O)N1CCCn1ccnc1 (stereo not drawn),/,0.0%,-25.0%,17.5%,12.0,9.1%
O=C(NC1CC1)c1ccc(Cn2c(SCc3ccccc3F)nc3cccnc32)cc1,/,20.6µM*,11.6µM*,/,/,/
COc1cccc(CNC(=O)C2CCCN(c3nn4cc(-c5ccc(C)cc5)nc4s3)C2)c1 (stereo not drawn),/,20.6µM*,14.6µM*,/,/,/
SMILES,uPA surface inh,DT40 TDP1 CPT,TDP1 cell noCPT,HT1080-NT tox,IL-1B inflam inh,HT1080 IDH1KD tx
O=C(CSc1nc2c(sc3ccccc32)c(=O)n1CCCC(=O)NC1CCCC1)Nc1ccc(F)cc1,/,-19.2%,-3.8%,/,/,/
Cc1ccc(Cl)c(NC(=O)CN2CCNC(=O)C2)c1Cl,3.7%,4.6%,?,-1.6%,43.3,-6.7%
COc1ccc(C)cc1NC(=O)C1CCN(S(=O)(=O)c2ccc3c(c2)C(C)(C)C(=O)N3C)CC1,3.1%,?,?,-12.3%,21.4,8.2%
CC(=O)c1cccc(NC(=O)C(=O)c2cn(CC(=O)N3CCCCC3)c3ccccc23)c1,0.1%,25.9µM*,23.1µM*,-0.7%,-13.2,-5.0%
CC(C)CCNC(=O)CN1C(=O)NC(c2ccccc2)(c2ccccc2)C1=O,1.0%,-10.0%,?,-8.9%,-24.5,-2.4%
Cc1ccc(NC(=O)C2CCCN(S(=O)(=O)c3c(C)n[nH]c3C)C2)c(C)c1 (stereo not drawn),/,6.1%,-21.2%,/,/,/
CC(C)c1ccc(C(C(=O)NC2CCCC2)N(C(=O)c2csnn2)C2CC2)cc1 (stereo not drawn),-16.5%,-29.9%,?,1.8%,-9.4,-3.0%
O=C(CSc1ccsc1[N+](=O)[O-])NCCc1ccc(Cl)cc1,-0.9%,?,-18.5%,-2.8%,18.5,-13.8%
Cc1onc(-c2ccccc2Cl)c1C(=O)OCn1nnc2ccccc2c1=O,11.2%,18.4µM*,15.8µM*,5.8%,?,-9.2%
CCCS(=O)(=O)NCc1c(C)ncc2c1CCN(C(=O)c1cccc(-c3ccccc3F)c1)C2,/,6.7%[9.04 µM],?,/,/,/
Cc1ccccc1Nc1cc(C(=O)NC2CCCCC2)c2ccccc2n1,/,?,20.6µM*,/,/,/
O=C1C(=Cc2ccccc2O)SC(=S)N1CCCN1CCOCC1,/,?,9.2µM*,2.3%,16.7,3.0%
COc1ccc(-c2cn3nc(SCC(=O)Nc4cccc(C)c4C)ccc3n2)cc1,/,14.6µM*,?,/,/,/
Cc1noc(C)c1NC(=O)N(C)C[C@@H]1Oc2ncc(Br)cc2C(=O)N([C@@H](C)CO)C[C@H]1C,/,-19.9%,-14.5%,13.2%,10.4,10.4%
CCOC(=O)N1CCN(c2nc(-c3ccco3)cc(C(F)(F)F)n2)CC1,3.5%,?,?,?,18.1,25.6%
COC(=O)[C@@H](Cc1c[nH]c2ccccc12)NC(=O)CCC(=O)c1ccc(F)cc1,-24.5%,-9.0%,19.8%,-0.8%,0.0,-0.5%
Cc1cccc(N2C(=O)CSC23C(=O)N(Cc2cccc(C(F)(F)F)c2)c2ccccc23)c1 (stereo not drawn),/,18.4µM*,16.4µM*,/,/,/
CCOC(=O)c1ccc2nc(NC(=O)c3cccs3)sc2c1,-2.0%,-29.3%,?,-20.1%,-21.4,?
OCCNc1nc(Nc2cccc(O)c2)nc2ccccc12,1.5%,?,?,-11.3%,-104.9*,0.0%
